Among all 2,400 compounds or so, about 360 (15%) were called active.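 The calls were made as follows: active = viability falls under 70% at one or more tested concentrations, taken as toxicity; inactive = viability stays over 70% at every dose.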 Only a sample is shown. Results with a measured potency or affinity are listed apart.
Assay: viability loss in HeLa cells – cytotoxicity control for MgcRacGAP inhibitor project, dose response (AID 624300)
Details: CellTiter-Glo luminescence, 24 h; series mostly up to 100 µM

Row | Compound | outcome
1 | COc1cccc(CN2CCN(Cc3cc(OC)c(OC)c(OC)c3)CC2)c1OC | inactive
2 | Nc1c(Cl)ncnc1N/N=C/c1ccc(O)cc1 | inactive
3 | Oc1ccc(/C=N/Nc2nccnc2Cl)c(O)c1 | inactive
4 | CCOc1cc(/C=N/Nc2ncnc(Cl)c2N)ccc1O | inactive
5 | COc1cc(/C(C)=N/NC(=O)C(O)(c2ccccc2)c2ccccc2)ccc1O | inactive
6 | Cc1nc(C/C(=N\N)c2ccc(O)cc2O)cs1 | inactive
7 | O=C1CC(SC(=S)C2CCCC2=O)C(=O)N1 (configuration not stated) | inactive
8 | CC(CN1CCN(Cc2ccccc2)CC1)c1ccccc1 (configuration not stated) | inactive
9 | Cc1ccc(SCCN2CCN(Cc3ccccc3)CC2)cc1 | inactive
10 | CC(=O)c1c(Nc2ccc3c(c2)OCCO3)oc(C)cc1=O | inactive
11 | CC(=O)N1CCN(c2ccc(N)cc2)CC1 | inactive
12 | Oc1ccc(/C=N/n2cc(-c3ccccc3)[nH]c2=S)cc1 | inactive
13 | Nc1ccc(C(=O)N/N=C/c2ccc(N3CCOCC3)s2)cc1 | inactive
14 | CN(c1ccccc1)c1ccc(/C=N/N2CCOCC2)cc1 | inactive
15 | Oc1ccc(-c2csc(Nc3ncccn3)n2)cc1 | inactive
16 | Oc1ccc(-c2csc(Nc3cccnc3)n2)cc1 | inactive
17 | C#CCOCCOCCOCCNc1nc(N2CCN(C(=O)[C@H](CCCCN)n3cc([C@@H](N)C(C)CC)nn3)CC2)nc(N2CCN(C(=O)[C@H](CCCCN)n3cc([C@@H](N)CC(C)C)nn3)CC2)n1 (some centres not stated) | inactive
18 | Cc1ccc(N2CC(C(=O)Nc3ccc(N(C)C)cc3)CC2=O)cc1C (configuration not stated) | inactive
19 | O=C(O)c1ccc(S(=O)(=O)c2ccc3c(c2)C(=O)N(NC(=O)c2cccnc2)C3=O)cc1 | inactive
20 | Cc1cc(=O)oc2c(O)c(O)ccc12 | inactive
21 | O=C(O)c1cccc2cccc(-c3c4ccc(=O)c(O)c-4oc4c(O)c(O)ccc34)c12 | inactive
22 | CC(C(=O)NCC(=O)Nc1ccc(F)c(F)c1F)N1CCN(c2ccc(O)cc2)CC1 (configuration not stated) | inactive
23 | Cc1cc(C(=O)c2cnc(/N=C/N(C)C)s2)cc(C)c1O | inactive
24 | COc1cc(/C=N/NC(=O)C(=O)N2CCCC2)ccc1O | inactive

Row | Compound | outcome
25 | Oc1ccc(Br)cc1C=Nc1ccc2[nH]ncc2c1 | inactive
26 | Oc1ccccc1/C=N/n1c(-c2ccccc2)n[nH]c1=S | inactive
27 | O=[N+]([O-])c1cccc(/C=N/n2c(-c3cccnc3)n[nH]c2=S)c1 | inactive
28 | CCN(c1ccccc1)S(=O)(=O)c1ccc(OC)c(NC(=O)CNCCc2ccccc2)c1 | inactive
29 | CCOC(=O)CCNC(C)C1COc2ccccc2O1 (configuration not stated) | inactive
30 | O=C(COC(=O)c1c2c(nc3ccccc13)/C(=C/c1ccco1)CC2)NC1CCCC1 | inactive
31 | CC(C)c1ccc(NC(=O)CNCC(c2ccccc2)N(C)C)cc1 (configuration not stated) | inactive
32 | COC(C(=O)N/N=C(\C)CC(=O)Nc1ccc(N(C)C)cc1)c1ccccc1 (configuration not stated) | inactive
33 | COc1cc(N=Nc2c(C)n(C)n(-c3ccccc3)c2=O)ccc1N | inactive
34 | Oc1ccc(/C=N/N=C/c2ccc(O)cc2)cc1 | inactive
35 | COc1cccc(OC)c1OCCCCN1CCCC1 | inactive
36 | Cc1cccn2c(NCc3ccc4c(c3)OCO4)c(-c3ccc(O)cc3)nc12 | inactive
37 | C/C(CC(=O)Nc1ccc(N(C)C)cc1)=N\NC(=O)c1ccc([N+](=O)[O-])cc1Cl | inactive
38 | Cc1cc(/C=C(\C#N)C(=O)N2CCCCC2)cc(C)c1O | inactive
39 | COc1ccc(N2C(=O)CC(Nc3ccc(N4CCOCC4)cc3)C2=O)c(OC)c1 (configuration not stated) | inactive
40 | CN1C=CC(=CC=C2C=CC(=O)C=C2)C=C1 | inactive
41 | COc1cc(/C=C/C(=O)OC(C)C(=O)Nc2c(C)n(C)n(-c3ccccc3)c2=O)ccc1O (configuration not stated) | inactive
42 | COc1cc(/C=N/NC(=O)c2nnn(-c3nonc3N)c2C(C)C)ccc1O | inactive
43 | CCN1CCN(CCOc2ccc(Br)cc2C)CC1 | inactive
44 | COc1ccccc1-c1cn[nH]c1-c1ccc(O)cc1O | inactive
45 | COc1ccc(-c2cn[nH]c2-c2ccc(O)cc2O)cc1 | inactive
46 | CN1CCN(Cc2coc3c(Cl)cc(Cl)cc3c2=O)CC1 | inactive
47 | CN1C(=O)C2C(c3ccc(N(C)C)cc3)=NN(Cc3ccccc3)C2C1=O (configuration not stated) | inactive
48 | CC(C(=O)Nc1ccc2c(c1)OCO2)N1CCN(C)CC1 (configuration not stated) | inactive

Row | Compound | outcome
49 | CCN(CC)CCCNCC(=O)Nc1cc(C)on1 | inactive
50 | CCN(CC)CCn1c2ccccc2c(=O)c2c(O)ccc(O)c21 | inactive
51 | COc1ccc(-n2c(=O)c3c4c(sc3n3c(=S)[nH]nc23)CCCC4)cc1 | inactive
52 | c1cc2c(cc1CNc1ccc(N3CCOCC3)cc1)OCO2 | inactive
53 | COc1cc(/C=N/n2c(C3CCCCC3)n[nH]c2=S)ccc1O | inactive
54 | CN1CCN(/N=C/c2nc(-c3ccc(Cl)cc3)n3ccccc23)CC1 | inactive
55 | Oc1ccc(N2CCN(C(c3cccs3)c3nnnn3CCc3ccccc3)CC2)cc1 (configuration not stated) | inactive
56 | Cc1ccc(NC(=O)CCC(=O)N/N=C/c2ccc(O)cc2)cc1 | inactive
57 | Cn1cccc1CC(=O)N/N=C/C=C/c1ccco1 | inactive
58 | Cc1ccc(Nc2n[nH]c(=S)s2)c(C)c1 | inactive
59 | O=C(CNC1CC1)Nc1cc(C(F)(F)F)ccc1Cl | inactive
60 | CCC1=NN2C(=N)/C(=C\c3ccc(SCc4ccco4)o3)C(=O)N=C2S1 | inactive
61 | O=C(COc1ccccc1[N+](=O)[O-])N/N=C/c1ccc(O)cc1 | inactive
62 | CCOc1cc(/C=N/NC(=O)c2ccccc2OCc2ccc(F)cc2)ccc1O | inactive
63 | O=C(N/N=C/c1ccc(O)c(O)c1)c1cccc(S(=O)(=O)N2CCCCC2)c1 | inactive
64 | CC(=O)Nc1ccc(OC(=O)c2cc3ccccc3oc2=O)cc1 | inactive
65 | CCOC(=O)Nc1ccc(OC(=O)Oc2ccc(NC(=O)OCC)cc2)cc1 | inactive
66 | C=CCc1cc(C=Nc2ccc(N3CCOCC3)cc2)cc(OCC)c1O | inactive
67 | CCc1nnc(N/N=C/c2c(C)[nH]c3ccccc23)n1N | inactive
68 | CCN1CCN(C(C)C(=O)NC2CCCCC2)CC1 (configuration not stated) | inactive
69 | C/C(=N/Nc1ccc(C(=O)O)cc1)c1ccc2c(c1)Nc1ccccc1S2 | inactive
70 | C/C(=N\NC(=O)c1ccccc1F)c1ccc2c(c1)Nc1ccccc1S2 | inactive
71 | N#CC1=C(S)N(c2ccccc2)C2(CCCCC2)NC1=O | inactive
72 | CC1(C)O[C@@H]2[C@H](O1)[C@@H](COS(=O)(=O)O)O[C@H]2n1c(=S)[nH]c2c(=O)[nH]c(N)nc21 | inactive
